From PubChem
Efflux pump inh: inhibitors of Candida antifungal efflux pumps expressed in yeast | S. cerevisiae Candida pump triplex, Nile Red efflux | inhibition, % at 10 µM | 330,000 compounds, 0.44% hits;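 active = plate passing quality check with inhibition over a set limit, or well fluorescence over plate mean plus 4 SD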;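 note: Nile Red retained in pooled yeast measured as flow cytometry median fluorescence; 0% = buffer negative control and 100% = Enniatin B positive control; higher means more Nile Red kept so more efflux inhibition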
ALR inh: blocks human ALR sulfhydryl oxidase activity; inhibition, % (test concentration not listed); 290,000 compounds, 3.8% hits; AID 485317; purified ALR, DTT oxidation, H2O2 HRP-luminol luminescence; P55789;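 active = mean replicate inhibition above about 79%, with every replicate also reaching it, limit read from the data; inconclusive = only one of the two criteria met; inactive = mean below limit and not every replicate reaching it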
Target sequence (P55789 whole entry, looked up): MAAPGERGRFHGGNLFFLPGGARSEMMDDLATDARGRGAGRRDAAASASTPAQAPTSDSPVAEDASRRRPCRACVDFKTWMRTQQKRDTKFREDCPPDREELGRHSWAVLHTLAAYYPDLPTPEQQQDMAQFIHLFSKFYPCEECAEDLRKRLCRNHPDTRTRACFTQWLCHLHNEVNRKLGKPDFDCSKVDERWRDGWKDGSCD
PABP FP inh: PABP-poly(A) binding inhibition | P11940 | PABP-poly(A) RNA binding, fluorescence polarization | inhibition, % at 35 µM | 290,000 compounds, 1% hits | AID 2014;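 note: calls also rest on retests at 20 µM and on dose response follow-up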
SUMO HTRF inh: inhibitors of human SUMOylation (UBC9) | P63279 | HTRF SUMOylation assay, SAE1/SAE2 + UBC9, in vitro | inhibition, % at 35 µM | 290,000 compounds, 0.36% hits | AID 2006; in the data active = inhibition above about 50%, passing the limit was not always enough; inconclusive = no clear call, values can overlap the other calls
Target sequence (P63279 whole entry, looked up): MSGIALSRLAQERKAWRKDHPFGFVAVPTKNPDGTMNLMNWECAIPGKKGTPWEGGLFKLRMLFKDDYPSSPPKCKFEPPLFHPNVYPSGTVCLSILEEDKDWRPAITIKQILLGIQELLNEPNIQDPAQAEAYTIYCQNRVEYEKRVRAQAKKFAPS
MLLE-PAM2 inh: blocks PAM2 peptide binding to the PABP1 MLLE domain | inhibition, % at 20 µM | GST-MLLE / FITC-PAM2 fluorescence polarization | 360,000 compounds, 0.36% hits | P11940; in the data active = inhibition above about 35%, passing the limit was not always enough;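 note: plate controls were DMSO wells with GST-MLLE for no effect and wells lacking GST-MLLE protein for full effect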
eIF4H FP inh: inhibitors of RNA binding by human eIF4H. Q15056. eIF4H fluorescence polarization binding assay. inhibition, % at 35 µM. 290,000 compounds, 0.94% hits. AID 2012;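 note: calls also rest on retests at 20 µM and on dose response follow-up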
Yeast cmpd fluor: counter-screen for efflux pump inhibitors: compound fluorescence; fluorescence ratio to DMSO, % at 10 µM; S. cerevisiae AD/pABC3, flow cytometry; shares compounds with Efflux pump inh; 1,700 compounds, 4% hits;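 active = fluorescence ratio to DMSO above its plate's cutoff, the plate mean ratio plus 5 SD, cut at about 210% in these data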;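 note: unstained yeast with no Nile Red so the signal is compound autofluorescence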
Mdr1 pump inh: Candida Mdr1 efflux pump inhibition; shares compounds with Efflux pump inh; S. cerevisiae AD/CaMDR1, Nile Red efflux, flow cytometry; inhibition, % at 10 µM; 1,700 compounds, 1% hits; AID 588518; in the data active = inhibition above about 26%;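 note: 0% = DMSO vehicle and 100% = reference inhibitor; higher means more Nile Red retained so more efflux inhibition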
CaCdr2 efflux inh: inhibitors of Candida albicans Cdr2 efflux pump | S. cerevisiae AD/CaCDR2, Nile Red retention, flow cytometry | shares compounds with Efflux pump inh | AID 588520 | 1,700 compounds, 4% hits | Nile Red retention ratio vs DMSO, % at 10 µM; in the data active = Nile Red retention ratio vs DMSO above about 190%;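 note: higher ratio means more blocking of Cdr2 efflux of the dye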
Cdr1 pump inh: inhibitors of Candida albicans Cdr1 efflux pump. shares compounds with Efflux pump inh. S. cerevisiae AD/CaCDR1, Nile Red efflux, flow cytometry. 1,700 compounds, 1% hits. inhibition, % at 10 µM. AID 588522;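 active = inhibition above the screen-wide mean plus twice its standard deviation, cut at about 32% in these data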
The depositor's hits bear a star; u = inconclusive; x = no result shown; + = active, no number; ! = not active in a repeat. The list is not random: actives were taken first. Their share in the collection is about 4.7%. Unless noted, the rule behind the calls is not given here.

SMILES	Efflux pump inh	ALR inh	PABP FP inh	SUMO HTRF inh	MLLE-PAM2 inh	eIF4H FP inh	Yeast cmpd fluor	Mdr1 pump inh	CaCdr2 efflux inh	Cdr1 pump inh
CCOC(=O)c1nn(-c2ccccc2)c(=O)c(C#N)c1C	1.0*	-12.7	16.1	15.3	0.4	9.0	101.1	0.0	116.5	0.0
O=C(c1cc(COc2ccc(-n3cncn3)cc2)on1)N1CCCC1	9.9*	x	7.2	-5.6	0.3	-0.7	104.6	0.2	106.0	0.1
COc1ccc(C(=O)N2CCN(c3ccccc3)CC2)cc1S(=O)(=O)N1CCCC1	6.2*	x	2.4	9.9	9.1	-8.1	109.5	0.0	110.1	-0.2
COCCCNC(=O)CS(=O)(=O)Cc1nc(-c2cccc(OC)c2)oc1C	0.0	u	5.7	17.3	6.8	-9.2	x	x	x	x
CSc1ccc(S(=O)(=O)N2CCC(C(=O)NC3CC3)CC2)cc1	0.0	-6.2	-0.9	6.2	-6.3	2.3	x	x	x	x
Cc1cc2cc(C(c3nnnn3Cc3ccccc3)N3CCc4ccccc43)c(=O)[nH]c2cc1C (stereo not given)	0.0	-31.8	39.6	18.7	3.7	-4.1	x	x	x	x
C=CCn1c(SCc2cc(=O)n3ccsc3n2)nc2cc(Cl)ccc2c1=O	0.0	2.1	29.5	1.1	3.5	1.1	x	x	x	x
O=C(CN(c1ccc(Cl)c(C(F)(F)F)c1)S(=O)(=O)c1ccccc1)N1CCOCC1	0.7*	-1.0	5.4	19.6	1.5	34.7	101.8	-0.2	99.3	-0.1
Cc1cccc(CSC2=NCCN2C(=O)C2CC2)c1	0.3	8.3	-8.1	14.0	14.8	4.9	x	x	x	x
CN(CC(=O)Nc1cc(Cl)ccc1-n1cncn1)Cc1ccccc1N1CCOCC1	x	x	x	x	-3.0	x	x	x	x	x
CCCCn1c(N)c(N(CC(C)C)C(=O)CCNC(=O)c2ccc(Br)cc2)c(=O)[nH]c1=O	0.1	-4.3	x	x	-2.1	x	x	x	x	x
Cc1ccc(-c2csc(=S)[nH]2)cc1	-0.1	63.6	-13.1	0.0	14.3	1.0	x	x	x	x
COc1ccccc1Nc1nc2ccc(C)cc2n2cnnc12	0.2	-0.5	-8.5	22.7	-24.3	0.3	x	x	x	x
COc1ccccc1/C=C\C=N\n1c(-c2ccc(Cl)cc2Cl)n[nH]c1=S	0.2	8.2	3.8	-37.3	-81.3	14.4	x	x	x	x
COc1cccc(/C=C/C(=O)N2CC(C)OC(C)C2)c1OC (stereo not given)	1.7*	-5.0	25.4	9.6	-19.8	-7.1	93.5	-0.2	102.9	-0.1
O=C(C(Cl)Cl)N1CCN(Cc2ccccc2)CC1	16.4*	-11.6	-17.6	4.8	-0.1	7.3	98.2	-0.1	89.3	0.0
CC(C)CCNC(=O)c1onc(CSc2ccccn2)c1C(=O)NCCC(C)C	0.6*	47.6	x	x	7.2	x	103.6	0.0	101.7	-0.2
NS(=O)(=O)c1ccc(-n2nncc2-c2ccco2)cc1	-0.1	-3.7	0.9	17.8	-2.0	6.9	x	x	x	x
COc1ccc(-c2nc3ccccc3c(=O)n2CCOc2cc(C)ccc2C)cc1	0.7*	-0.3	1.9	5.8	-9.3	1.5	101.7	-0.2	111.6	0.1
NC1=NC[C@H](Cc2ccc(O)cc2)N1CCc1cc(C(F)(F)F)cc(C(F)(F)F)c1	-0.1	20.9	-8.0	-1.8	11.3	-2.2	104.6	0.1	99.7	-0.2
CCOC(=O)c1ccc(NC(=O)NC2=NCCS2)cc1	x	x	x	x	5.8	x	x	x	x	x
O=C(O)CCN1C(=O)/C(=C/c2ccc(-c3nc4ccccc4s3)o2)SC1=S	1.9*	61.5	u	45.8	-92.4	u	136.8	0.0	+	0.2
